Source: PubChem (National Center for Advancing Translational Sciences (NCATS))
PI5P4Ka inh – qHTS for Inhibitors of phosphatidylinositol 5-phosphate 4-kinase (PI5P4K). Phosphatidylinositol 5-phosphate 4-kinase type-2 alpha (Homo sapiens), P48426. PI5P4Kalpha enzyme, ADP-Glo luminescence, 60 min; stronger effect = lower value. max response, %. 330,000 tested, 1.2% active. AID 652105, 2013; active means max response of -50% or lower; inconclusive means between -30% and -50%; inactive means -30% or higher; further: value at the top dose of about 77 µM; on the % scale 0 is the no-effect control and ±100 the full control effect
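ADP-Glo luminescence end-point after a 60 min room-temperature kinase reaction. PI5P4Kalpha and substrate in HEPES pH 7.4 buffer with EGTA, 0.1% CHAPS and 5% DMSO; ATP at 5 microM final.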
WRN helicase inh – qHTS for Inhibitors of WRN Helicase; AID 651768, 2012; Bifunctional 3'-5' exonuclease/ATP-dependent helicase WRN (Homo sapiens), Q14191; Potency, µM (highest dose often 114 µM), inactives show top-dose activity change, negative = inhibition, usual class: inhibitors; WRN helicase unwinding, fluorescent forked duplex, kinetic; 360,000 tested, 0.46% active; further: potency means the concentration at half of the fitted maximal effect; on the % scale 0 is the no-effect control and ±100 the full control effect; nearly all actives have a fitted effect of over 55% in size
Target sequence (Q14191 whole entry, looked up): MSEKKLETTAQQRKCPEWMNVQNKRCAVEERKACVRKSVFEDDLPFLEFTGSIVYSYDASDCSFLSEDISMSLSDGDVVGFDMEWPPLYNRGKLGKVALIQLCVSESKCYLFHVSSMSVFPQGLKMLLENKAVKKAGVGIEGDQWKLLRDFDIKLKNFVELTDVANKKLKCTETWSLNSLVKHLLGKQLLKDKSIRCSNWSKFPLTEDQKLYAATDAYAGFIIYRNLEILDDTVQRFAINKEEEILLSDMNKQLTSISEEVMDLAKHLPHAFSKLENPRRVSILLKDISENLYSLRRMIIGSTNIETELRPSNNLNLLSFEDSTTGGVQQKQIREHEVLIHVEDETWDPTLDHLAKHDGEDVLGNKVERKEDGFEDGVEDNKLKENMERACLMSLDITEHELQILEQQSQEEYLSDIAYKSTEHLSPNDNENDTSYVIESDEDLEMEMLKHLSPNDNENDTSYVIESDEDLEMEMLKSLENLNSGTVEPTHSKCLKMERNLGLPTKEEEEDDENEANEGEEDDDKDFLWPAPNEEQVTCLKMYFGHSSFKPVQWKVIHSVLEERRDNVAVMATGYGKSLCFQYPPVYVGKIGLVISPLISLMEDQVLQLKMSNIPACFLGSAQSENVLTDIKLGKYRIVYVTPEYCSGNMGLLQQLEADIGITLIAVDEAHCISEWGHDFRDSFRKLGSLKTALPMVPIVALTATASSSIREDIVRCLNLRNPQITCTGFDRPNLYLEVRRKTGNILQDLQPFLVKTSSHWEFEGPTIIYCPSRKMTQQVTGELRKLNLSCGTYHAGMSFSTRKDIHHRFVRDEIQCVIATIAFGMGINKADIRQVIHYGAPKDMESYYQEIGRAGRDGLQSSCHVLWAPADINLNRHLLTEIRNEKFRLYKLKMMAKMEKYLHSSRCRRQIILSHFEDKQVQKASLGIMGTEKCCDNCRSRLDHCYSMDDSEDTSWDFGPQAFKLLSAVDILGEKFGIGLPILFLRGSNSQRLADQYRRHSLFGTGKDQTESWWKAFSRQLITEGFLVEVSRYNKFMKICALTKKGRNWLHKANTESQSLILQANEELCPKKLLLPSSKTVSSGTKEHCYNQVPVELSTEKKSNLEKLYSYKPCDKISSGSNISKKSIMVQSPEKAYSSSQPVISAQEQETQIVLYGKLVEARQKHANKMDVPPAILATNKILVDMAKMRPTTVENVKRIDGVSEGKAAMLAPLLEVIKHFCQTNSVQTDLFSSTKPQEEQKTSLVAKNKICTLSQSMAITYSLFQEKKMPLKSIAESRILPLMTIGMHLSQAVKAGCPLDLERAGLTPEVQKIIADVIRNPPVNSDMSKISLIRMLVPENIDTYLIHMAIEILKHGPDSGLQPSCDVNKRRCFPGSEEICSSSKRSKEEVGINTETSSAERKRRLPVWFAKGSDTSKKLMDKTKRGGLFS
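WRN at 20 nM final preincubated with compound 15 min at room temperature; reaction started with 100 nM fluorophore/quencher forked duplex oligonucleotide and 2 mM ATP final. Unwinding followed kinetically by red fluorescence (ex 525, em 598 nm).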
POLB inh – qHTS Assay for Inhibitors of DNA Polymerase Beta. P06746. AID 485314, 2010. Pol beta primer extension/strand displacement, fluorescence kinetic. 340,000 tested, 1.3% active. Potency, µM (titrated, usually from 114 µM), for inactives: at the top dose activity change, negative = inhibition, hits mostly inhibitors; further: potency means the concentration at half of the fitted maximal effect; on the % scale 0 is the no-effect control and ±100 the full control effect
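Homogeneous kinetic assay of primer extension and strand displacement by 10 nM Pol beta, preincubated 15 min at room temperature with compound before 50 nM substrate (final) was added. Read at 0 and 10 min; four-parameter Hill fit.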
POLK inh – qHTS for Inhibitors of Polymerase Kappa | DNA polymerase kappa (Homo sapiens), Q9UBT6 | purified Pol kappa, fluorescent DNA synthesis assay, 10 min | Potency, µM (doses to about 107 µM), without a hit: at the top dose activity, negative = inhibition, most hits filed as inhibitors | 400,000 tested, 0.53% active; further: potency means the concentration at half of the fitted maximal effect; on the % scale 0 is the no-effect control and ±100 the full control effect
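Enzyme at 10 nM met test compounds for 15 min at room temperature. Substrate addition (50 nM final) began the reaction, which was monitored by fluorescence at 0 and 10 min.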
Pol iota inh – qHTS for Inhibitors of Polymerase Iota; DNA polymerase iota (Homo sapiens), Q9UNA4; Pol iota fluorescent replication assay, 10 min; Potency, µM (highest dose often 115 µM), inactives show at the highest dose activity, negative = inhibition, actives largely listed as inhibitors; 390,000 tested, 1% active; further: potency means the concentration at half of the fitted maximal effect
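Pol iota at 10 nM preincubated 15 min with compounds at room temperature; reaction started with fluorescent substrate, 50 nM final. Fluorescence read kinetically at 0 and 10 min; buffer-only wells as negative control.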
Pol eta inh – qHTS for Inhibitors of Polymerase Eta; Potency, µM (doses to about 114 µM), inactives show at the top dose activity change, negative = inhibition, usual class: inhibitors; DNA polymerase eta (Homo sapiens), Q9Y253; recombinant Pol eta, fluorescent DNA replication assay; 390,000 tested, 1.2% active; AID 588591, 2011; further: potency means the concentration at half of the fitted maximal effect; on the % scale 0 is the no-effect control and ±100 the full control effect
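Pol eta at 10 nM preincubated with compounds 15 min at room temperature; reaction started with fluorescent substrate (50 nM final) and read kinetically at 0 and 10 min.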
Starred values were filed as active, the others as inactive; ? = inconclusive; nt = not tested or not shown; ! = a repeat was not active; [ ] = another dose, or the depositor's remark. This is a sample that favours compounds with a hit; in the whole collection about 2.8% have one here. Unless noted, the call rests on the fitted dose curve; in most records, active means well fitted curve in the direction sought with a large enough effect; inconclusive means small, poorly fitted or top-dose-only effect, or another doubt; inactive means no such curve, though single readings can be large; an effect the other way counts as inactive or inconclusive.

SMILES	PI5P4Ka inh	WRN helicase inh	POLB inh	POLK inh	Pol iota inh	Pol eta inh
Cc1nc2c(OCc3cccc(Cl)c3)cccn2c1N(C)Cc1cccs1	-12	-2%[57.1 µM]	nt	nt	nt	nt
Cc1ccc(NC(=O)c2ccc(Nc3c([N+](=O)[O-])cc([N+](=O)[O-])cc3[N+](=O)[O-])cc2)cc1	-2	?	?	-32%	20µM*	?
COCCN(C(=O)COC(=O)CCC(=O)c1cccs1)c1c(N)n(Cc2ccccc2)c(=O)[nH]c1=O	8	-2%	nt	3%	15%	-17%
Cc1cnc2ccccc2c1/C=C/c1ccc(N(C)C)cc1	nt	nt	nt	-7%	23%	nt
CC1(C)S[C@@H]2[C@H](NC(=O)[C@H](N)c3ccccc3)C(=O)N2[C@H]1C(=O)O	1	-8%	?	22µM*!	28µM*	10µM*
O=C1NC(=S)SC1=Cc1ccc(Cl)cc1	-51*	?	nt	-12%	?	-25%
O=c1cc(CN2CCN(c3ccccc3O)CC2)nc2sccn12	-19	-31%	?	-12%	45µM*	20µM*
COc1ccc(N/N=C(/C#N)S(=O)(=O)C(C)(C)C)cc1	2	1%	4%	3%	19%	-23%
CN(Cc1ccc(C(C)(C)C)cc1)C(=O)Cc1ccc(S(=O)(=O)N2CCOCC2)s1	5	-5%	nt	-7%	0%	-10%
C#Cc1ccc([C@H]2C=C(C(=O)OCC=C)O[C@@H](OCc3ccc(CO)cc3)C2)cc1	?	-15%	nt	?	?	28µM*
COc1ccccc1N1CC(C(=O)Nc2ccc(S(=O)(=O)N3CCCC3)cc2)CC1=O (centres undefined)	0	2%	nt	-2%	?	-6%
C=C(CN(C)C)C(=O)c1cc(C)ccc1C	-1	22µM*	nt	-19%	?	?
CCCSc1nc2sc3c(c2c(=O)n1-c1ccc(C)c(Cl)c1)CCN(C(C)=O)C3	nt	nt	?	11%	?	79µM*
O=C(Cn1cc(COc2ccccc2C(F)(F)F)nn1)c1ccc(O)cc1	-26	9%	nt	-2%	5µM*	-18%
COc1cccc(OCC(=O)NNC(=O)c2ccc(-c3ccccc3)cc2)c1	-5	-10%	79µM*	-14%	?	-16%
Cc1nc(-c2ccncc2)sc1C(=O)Nc1ccc(Br)cc1	5	-4%	16µM*	-7%	42%	-19%
O=C(Nc1ccc(Cl)cc1Cl)c1cccc(N2C(=O)C=CC2=O)c1	-51*	0%	35%	-10%	-14%	41%
O=C(Nc1cccc(O)c1)c1ccc2c(c1)C(=O)N(Cc1ccco1)C2=O	-26	-18%	?	-33%	?	-7%
COc1cc([C@H]2Oc3cc([C@H]4Oc5cc(O)cc(O)c5C(=O)[C@@H]4O)ccc3O[C@@H]2CO)ccc1O	-27	-7%	23%	0%	?	-8%
O=C(O)c1cc([N+](=O)[O-])ccc1NCCO	1	-18%	7%	-2%	2%	-1%
O=C(CSc1nnc(-c2ccco2)c(-c2ccco2)n1)Nc1ccccc1	-84*	35µM*	-121%	20µM*	5µM*	2.8µM*
CCn1c(SCC(=O)Nc2nccc(C)n2)nc2ccccc21	-6	-19%	79µM*	-5%	?	-21%
CC(=O)c1cccc(NC(=O)Cn2cc(C(=O)c3cccc(Cl)c3)c(=O)c3ccc(C)nc32)c1	nt	nt	15%	-7%	89µM*	-1%
Cc1ccc(C(C)C)c(OC(C)C(=O)NCC2(N(C)C)CCCCC2)c1 (centres undefined)	nt	nt	-17%	-18%	4%	-12%
CCOc1ccc(NC(=O)c2ccc3c(SCC(=O)O)c4c(nc3c2)CCCC4)cc1	-9	-11%	-2%	8%	41%	?
SMILES	PI5P4Ka inh	WRN helicase inh	POLB inh	POLK inh	Pol iota inh	Pol eta inh
N=c1c(C(=O)NCc2ccc3c(c2)OCO3)cc2c(=O)n3ccccc3nc2n1Cc1cccnc1	nt	-15%	40µM*	-20%	40µM*	?
Cc1ccc(/C=C/C(=O)Nc2ccc(S(N)(=O)=O)cc2)o1	-54*	-3%	3%	-28%	?	-20%
O=C(Nc1ccc([N+](=O)[O-])cc1)Nc1cnccn1	2	-3%	40µM*	-7%	11%	-9%
CN(C)C(=O)CSc1nnc(-c2ccc(S(=O)(=O)N3CCCC3)cc2)n1C	-20	-11%	4%	?	?	89µM*
CCOC(=O)C1CCN(c2cc3c(cc2NC(=O)c2ccccc2)n(C)c(=O)n3C)CC1	13	0%	5%	11%	34%	-10%
CCOC(=O)COc1c(OC)cc(Cl)cc1C1NC(=O)NC(C)=C1C(C)=O (centres undefined)	nt	-1%	-4%	-11%	19%	-15%
Cc1ccc(-n2c(SCC(=O)NCc3ccco3)nc3sc(C)c(C)c3c2=O)cc1	2	-2%[57.1 µM]	1%	-21%	-5%	2%
CS(=O)(=O)N1Cc2ccccc2CC1C(=O)OCC(=O)NCCc1ccc(S(N)(=O)=O)cc1 (centres undefined)	-4	-23%	nt	-3%	29%	-15%
O=C(Cn1ncc2c(Cl)cccc21)NCc1cccc(Cl)c1	nt	nt	-22%	-5%	?	-2%
CCN(C(=O)COC(=O)c1ccccc1Nc1ccccc1)c1c(N)n(Cc2ccccc2)c(=O)[nH]c1=O	-4	3%	nt	3%	22%	-17%
COc1ccc(NC(=O)CCS(=O)(=O)c2ccc3nc(C)sc3c2)cc1Cl	nt	nt	1%	-8%	-4%	8%
COc1ccc(-c2nc3ccccc3o2)cc1NC(=O)c1cccc2c(Cl)cccc12	nt	nt	15%	10%	?	-13%
CCc1ccc(S(=O)(=O)c2nnn3c2nc(Nc2ccc(NC(C)=O)cc2)c2sccc23)cc1	nt	nt	-5%	-20%	79µM*	?
N#Cc1c(-c2cccc(Cl)c2)[nH]c(=S)[nH]c1=O	-77*	-3%	-15%	-10%	12%	-15%
Cc1nnc(N/N=C/c2ccc(-c3ccc(Br)cc3)o2)n1N	-10	-9%	?	-18%	?	-15%
COc1ccc(Br)cc1/C=C(\C(=O)O)c1ccc(S(=O)(=O)N2CCCCC2)s1	-24	-34%	nt	-35%	-14%	?
CSc1nnc(-c2ccc(C(F)(F)F)nc2C)o1	3	4%	-28%	7%	58%	-13%
O=C(COc1ccccc1F)OCc1cc(=O)n2nc(-c3cccs3)sc2n1	nt	nt	32µM*	-16%	?	-28%
